{
  "source": "PubChem BioAssay AID1732",
  "about": "(National Center for Advancing Translational Sciences (NCATS), 2009)",
  "note": "Some of the results follow. Inconclusive results are not listed. Active and inactive are the calls of the source. The call rests on the fitted dose curve; in most records, active means well fitted inhibition curve with a large enough effect; inconclusive means small, poorly fitted or top-dose-only effect, or effect the other way, or another doubt; inactive means no such curve, though single readings can be large or run the other way.",
  "data": [
    {"target": "Dual specificity mitogen-activated protein kinase kinase 1 (Homo sapiens) (UniProt Q02750)", "sequence (Q02750 whole entry, looked up)": "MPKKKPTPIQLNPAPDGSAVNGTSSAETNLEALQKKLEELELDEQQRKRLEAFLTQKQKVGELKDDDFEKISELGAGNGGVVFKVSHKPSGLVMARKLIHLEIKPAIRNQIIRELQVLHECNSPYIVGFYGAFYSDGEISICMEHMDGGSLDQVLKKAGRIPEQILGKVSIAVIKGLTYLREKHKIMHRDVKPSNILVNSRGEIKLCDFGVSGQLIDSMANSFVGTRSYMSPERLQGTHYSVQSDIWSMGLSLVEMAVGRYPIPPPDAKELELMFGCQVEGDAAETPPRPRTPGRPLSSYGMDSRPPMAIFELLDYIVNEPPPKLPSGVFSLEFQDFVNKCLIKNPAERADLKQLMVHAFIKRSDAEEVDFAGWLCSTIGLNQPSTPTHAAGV", "experiment": "Assay for Inhibitors of the ERK Signaling Pathway using a Homogeneous Screening Assay: MEK Inhibition", "conditions": "series mostly up to 76.9 µM", "text": "qHTS Assay for Inhibitors of the ERK Signaling Pathway using a Homogeneous Screening Assay\nNIH Chemical Genomics Center [NCGC]\nNIH Molecular Libraries Screening Centers Network [MLSCN]\nAssay Submitter (PI): Dr. Wei Zheng, NCGC/NIH\nThe Ras/extracellular-signal-regulated kinase (ERK) mitogen activated protein (MAP) kinase signaling pathway (ERK1/2 cascade) plays is a key role in transmitting signals from the cell surface to the nucleus (Nishida and Gotoh 1993; Chang and Karin, 2001). The cascade is initiated by the small G-protein Ras, which recruits Raf […], where activation occurs. Alternatively, this pathway can be activated by elevating intracellular cAMP.\nActivation of the ERK pathway is essential in increased cell division and cell survival. Sustained and constitutive activation of the ERK pathway, however, has been linked to uncontrolled cell proliferation, increased cell survival, and tumor progression. Thus, the ERK has been as an attractive target for cancer chemotherapy in the past few years (Sebolt-Leopold and Herrera, 2004). Given its physiological and pathological importance, assessment of ERK phosphorylation has been broadly performed in both basic research and drug discovery. Most assays for the measurement of ERK phosphorylation use the antibody-based detection methods, such as western blot and ELISA. These assays require multiple reagent additions with cell wash steps and are not suitable for high-throughput screening.\nThe current cell-based ERK phosphorylation assay was performed using AlphaScreen platform. AlphaScreen is a two bead-based proximity-dependent chemical energy transfer luminescent assay platform. The assay reagents (ERK SureFire(TM) kit) were supplied from TGR BioSciences (Australia). […]\nThe HTRF kinase assay (components supplied as kit by Cisbio) was chosen for the EGFR and EGFR mutant enzyme assays that applied the time resolved fluorescence resonance energy transfer (TR-FRET) principle. […]", "values": [
      {"compound": "O=[N+]([O-])c1ccccc1N/N=C1\\CCc2ccccc21", "outcome": "inactive"},
      {"compound": "CN(C)c1cc2c(Nc3ccc4c(cnn4Cc4ccccc4)c3)ncnc2cn1", "outcome": "inactive"},
      {"compound": "CCCNc1ncnc2sc(C)c(C)c12", "outcome": "inactive"}
    ]}
  ]
}
